# Source: PubChem
# KDM5B inh: inhibitors of human KDM5B histone demethylase; 220,000 compounds, 2.6% hits; Q9UGL1; AID 1347165; KDM5B demethylase, FDH-coupled NADH fluorescence (FDH is formaldehyde dehydrogenase); Potency, µM (doses to about 57.7 µM), most hits filed as inhibitors; active = well fitted inhibition curve with a large enough effect; note: 0% is about no effect; nearly all actives have a fitted effect of over 70% in size
#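 Coupled FDH/NAD⁺ fluorescence readout. KDM5BΔAP 200 nM final; compound titration, 10 min RT preincubation; substrate mix 12.5 µM H3K4me3, 25 µM 2-OG, 50 µM Fe(II), 100 µM ascorbate, 0.25 mM NAD⁺, 0.25 U/mL FDH; ΔRFU over 30 min.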
# Starred values were filed as active, the others as inactive; i = inactive; ! = repeats disagree. The sample as a whole holds a higher share of hits than the screen did. Potency is the fitted concentration of half-maximal effect.
SMILES,KDM5B inh
COc1ccc([C@H]2C[C@@H](O)[C@@H](O)[C@@H]2NC(=O)COc2ccccc2)cc1,i
CC(NC(=O)c1cc(-c2ccco2)nc2ccccc12)C(=O)NCc1ccccc1 (configuration not stated),i
CCc1nc2ccc(C(=O)NC3CC3)cc2nc1CC,i
O=C(NCc1cccc(C(F)(F)F)c1)[C@H]1CN(Cc2ccccc2)C[C@H]1C(=O)O,i
Cc1ccc([S+](=O)([O-])c2nnn3c2nc(NC2CC2)c2ccccc23)cc1C,i
CC(C)Sc1nnc2c3cc(F)ccc3n(C)c2n1,i
CCCn1c(-c2ccc(OCC#N)c(OC)c2)nc2c1c(=O)[nH]c(=O)n2Cc1ccccc1,i
Cc1cccnc1C(=O)N[C@@H]1CN(Cc2ccccc2)C[C@H]1CO,i
O=C(NC1CC1)c1ccc(Cn2ccn3nc4c(c3c2=O)CCCC4)cc1,i
CCOCCCNC(=O)CC1CC2CCC1C2 (configuration not stated),i
Cc1noc2c(NCCN3CCOCC3)cc(-c3ccsc3)nc12,i
CCc1c(C)sc(NC(=O)CCCl)c1C#N,i
COc1cccc(-c2cccc(CCOc3cnc4c(ccn4CC(=O)O)c3)c2)c1,32µM*
CCOC(=O)C1(Cc2cccc(OC)c2)CCCN(C(=O)c2ccc(OC)o2)C1 (configuration not stated),i
COCCNC(=O)c1cc2n(n1)CC(c1ccc(Br)cc1)OC2 (configuration not stated),i
CCCN1CCC(N(C)C(=O)Nc2ccc(F)cc2F)CC1,i
COC[C@@H]1CN(C(=O)c2occc2C)C[C@H]1c1nc(C2CC2)no1,i
O=C(NCc1cccs1)c1ccc(CSc2nc3ccncc3n2Cc2cccc(F)c2)cc1,i
CCOc1ccc(NS(=O)(=O)c2ccsc2C(=O)OC)cc1,i
CCCOc1cc(C)c(C)cc1S(=O)(=O)Nc1cccnc1,i
O=C(NCc1ccc(CN2CCCCC2)cc1)c1ccc(F)cc1Br,i
COc1ccccc1CC(=O)N1CCc2c(nc3cc[nH]n3c2=O)C1,28µM*
CN1CCC(OC2CCN(S(=O)(=O)c3ccccc3)CC2)CC1,i
CC1CCC2(CC1)OCC(C(=O)NC1CCCCC1)N2C(=O)c1ccc(F)cc1 (configuration not stated),i
O=C(CSc1nccn1Cc1ccc(F)cc1)NCc1ccco1,i
SMILES,KDM5B inh
O=C(c1ccccc1C(F)(F)F)N1CCc2nc3cc[nH]n3c(=O)c2C1,32µM*
COC[C@@H]1CN(c2cnccn2)C[C@H]1C(=O)Nc1ccc(OC)nc1,25µM*
O=C(O)COCC(=O)N[C@H]1CCN2C(=O)c3cc(/C=C/c4ccccc4)ccc3NC(=O)[C@H]12,32µM*
O=C(COc1ccccc1Cl)Nc1cccc2cccnc12,i
CCN1CCN(CCOc2ccc3c(=O)c(-c4ccccc4)coc3c2)CC1,i
Cc1cccc(CNC(=O)CCc2conc2-c2cccc(F)c2)c1,i
Cc1nc2ccc(C(=O)NC3CCN(Cc4ccccc4)CC3)cc2nc1C,i
Cc1cccc(Nc2nc(C(=O)N(C)C3CCCCC3)cs2)c1,i
COc1ccc(-c2cc(-c3ccc(F)cc3)cn3cncc23)cc1,5.6µM*
O=C(N[C@@H]1CN(c2ncccn2)C[C@H]1CO)c1cc2ccccc2[nH]1,14µM*
COc1ccc(Cl)cc1NC(=O)CCc1ncc(-c2ccc(F)cc2F)o1,i
COc1ccc(CN2CCCC3(C2)CN(C)C(=O)O3)cc1C(=O)O (configuration not stated),i
Cc1ccc(/C=C/C(=O)c2ccc(O)c(CCCl)c2)c(C)c1,i
Cc1noc2c(N3CCNC(=O)C3)cc(-c3cccs3)nc12,i
CCN(CCOc1ccc(F)cc1)C(=O)c1cnc(NC(C)C)nc1,28µM*
CCc1ccc2nc(N/C(N)=N/S(=O)(=O)c3ccc(C)cc3)nc(C)c2c1,i
O=C(CCCCCCCC(=O)Nc1ccc(C(=O)c2ccccc2)cc1)Nc1ccc(C(=O)c2ccccc2)cc1,i
Cc1ccc2cccc(NC(=O)C(C)Oc3cccc(C)c3C)c2n1 (configuration not stated),i
Cc1ccccc1Nc1cc2c(nc1-c1ccccc1)nc(C(=O)NCCN(C)C)n2C,35µM*
CC(C)(C)c1nnc2n1C(C(=O)NCCc1ccc(Cl)cc1)CC2 (configuration not stated),i
O=C(NCc1ccc2c(c1)OCO2)c1nc(-c2ccc(Cl)cc2)c2cnccn12,28µM*
O=C(CCCC(=O)OCC(=O)c1ccc([N+](=O)[O-])cc1)Nc1cc(C(F)(F)F)ccc1Cl,i
COc1cc(/C=C(\C#N)C(=O)C(C)(C)C)ccc1OCc1c(F)cccc1Cl,i
Cn1cc(-c2ccc3c(n2)CN(Cc2ccc(C(F)(F)F)cc2)C(=O)CO3)cn1,i
COc1ccc(CC(=O)N2Cc3ccccc3CC3(CCN(CC4CCNC4)C3)C2)cc1 (configuration not stated),i
SMILES,KDM5B inh
O=C(CN1Cc2nc(-c3ccsc3)ccc2OCC1=O)N1CCCC1,i
Cc1cccn2c3c(c(=O)nc12)C(c1cccc(F)c1)CC(=O)N3 (configuration not stated),i
O=C(CCC(=O)c1ccc(F)cc1)Nc1ccccc1-c1ccccc1,i
NCC(c1ccco1)N1CCCC1 (configuration not stated),i
CN(C)C(=O)c1cccnc1OC1CCN(C(=O)c2cccc(F)c2)C1 (configuration not stated),i
COc1ccc(CN2CCC3(CC(=O)Nc4ccccc4N3)C2)cc1 (configuration not stated),i
COCc1ccc2c(c1)c(OC(C)(C)C(=O)NC1CCN(C)CC1)nn2CCC(C)C,35µM*
CCNCC(O)COCc1ccccc1OC (configuration not stated),i
N#CC1(NC(=O)CSc2ccc(C(F)(F)F)cn2)CCCCCC1,i
COc1cccc(CN2CCOC[C@H](Oc3cccnc3)C2)c1,i
Cc1nc(C)c(C(=O)N2CCC(Cc3nc(-c4ccccc4)n[nH]3)CC2)s1,i
Cc1cnc(C(=O)Oc2cccc(Cl)c2)cn1,i
Cc1cccn2cc(C(=O)N3CCC4(CCCN(CC5CCC5)C4=O)C3)nc12 (configuration not stated),i
CNC(=O)c1cnc2c(c1)N(Cc1ccccc1)CCC2,32µM*
CCN(CC)c1cc(CCC(=O)N2CCC(C)CC2)ccn1,25µM*
CC(Oc1ccc(Cl)cc1Cl)C(=O)N1CCN(C(=O)c2ccco2)CC1 (configuration not stated),i
CCOC(=O)N1CCN(C(=O)CN(c2cccc(OC)c2)S(=O)(=O)c2ccc(C)cc2)CC1,i
CCn1cnc2c1c(=O)n(CC(=O)Nc1ccc3c(c1)OCCO3)c(=O)n2Cc1ccccc1,i
CC(C)NS(=O)(=O)c1cc(C(=O)O)cc(-c2ccc3c(c2)OCO3)c1,i
